# The campaign covered roughly 2,200 compounds. About 1,300 (59%) were called active. The rule behind the calls is not given here. The set was probably picked from earlier hits. The list is a sample of the results. Measured potencies and affinities stand elsewhere.
# Assay: THP-1 cell cytotoxicity, dose response, cytotoxicity control for Salmonella PhoP regulon inhibitors, S. typhimurium screen hits (AID 2253)
# Settings: THP-1 viability, CellTiter-Glo luminescence, 72 h; series mostly up to 50 µM
row,SMILES,outcome
1,CCCc1cc(=O)oc2cc(OCC(=O)N3CCc4ccccc43)ccc12,inactive
2,CCn1c(SCc2ccc(F)cc2)nc2ccccc2c1=O,inactive
3,COc1cccc(-n2c(N)c(C(=O)Nc3c(C)n(C)n(-c4ccccc4)c3=O)c3nc4ccccc4nc32)c1,inactive
4,COc1cc(Cc2cc(N)nc(N)n2)cc(OC)c1OC,inactive
5,Cn1c(N)c(C(=O)COC(=O)C2CCCCC2)c(=O)n(C)c1=O,inactive
6,CCC(OC(=O)C(NC(=O)c1ccccc1)c1ccccc1)C(=O)Nc1cc(C)on1 (stereo not drawn),inactive
7,O=C(N/N=C/c1coc2ccc(Cl)cc2c1=O)c1cc(O)cc(O)c1,inactive
8,O=C(NCCc1ccc(Cl)cc1)/C(=C/c1cccnc1)NC(=O)c1ccccc1,inactive
9,Cc1occc1C(=O)n1cnc2ccccc21,inactive
10,O=c1[nH]c2ccccc2n1C1=CCCC1,inactive
11,Cc1ccc2c(c1)cc(CN(Cc1ccc3c(c1)OCO3)C(=O)c1cnccn1)c1nnnn12,inactive
12,COC(=O)c1sccc1N/N=C(\C)c1ccc(F)c(Cl)c1,inactive
13,CCOc1ccc(CSC(CC(=O)O)C(=O)O)cc1 (stereo not drawn),inactive
14,CC(=O)N1C(=O)C2(C(C#N)=C(N)Oc3c2c(C)nn3-c2ccccc2)c2ccccc21 (stereo not drawn),inactive
15,O=C(NCc1ccc2c(c1)OCO2)c1ccc(-n2cnnn2)cc1,inactive
16,Cc1cc(C)cc(NC(=O)CSc2nc3c(c(=O)[nH]2)CN(Cc2ccc(F)cc2)CC3)c1,inactive
17,Cn1cc(C(CC(=O)O)C(=O)O)c2ccccc21 (stereo not drawn),inactive
18,c1ccc(OCCCN2CCCC2)cc1,inactive
19,CCOc1ccccc1OCC(=O)Nc1ccc(S(=O)(=O)Nc2nc(C)cc(C)n2)cc1,inactive
20,COCCNC(=O)c1ccccc1NS(=O)(=O)c1ccc(Br)s1,inactive
21,Cc1[nH]n(-c2ccccc2)c(=O)c1-c1ccc(Cl)cc1,inactive
22,Cc1nn(-c2ccccc2)c(C)c1C(=O)OC/C(O)=C(\C#N)c1nc2ccccc2[nH]1,inactive
23,C/C(=C\C(=O)OCCCCCCCCC(=O)O)C[C@@H]1OC[C@H](C[C@@H]2O[C@H]2[C@@H](C)[C@H](C)O)[C@@H](O)[C@H]1O,inactive
24,Brc1ccc2cccnc2c1,inactive
25,O=C1C2C3c4ccccc4C(c4ccccc43)C2C(=O)N1c1cccc2cccnc12 (stereo not drawn),inactive

row,SMILES,outcome
1,CCc1cc2c(NCCC(=O)O)nc(C)nc2s1,inactive
2,c1ccc(Oc2cc(-c3ccccc3)ncn2)cc1,inactive
3,CCOc1ccc(S(=O)(=O)Nc2ccc(C(=O)N/N=C/c3c(C)nn(-c4ccccc4)c3N3CCCC3)cc2)cc1,inactive
4,Fc1ccc(-c2n[nH]c(=S)n2/N=C/c2c[nH]c3ccccc23)cc1,inactive
5,COc1ccc(-c2cc(C(=O)O)[nH]n2)cc1OC,inactive
6,Cc1cc(=O)[nH]c(N/N=C/c2c[nH]c3ccccc23)n1,inactive
7,Cn1cccc1C(=O)OCc1csc(-c2ccccc2)n1,inactive
8,N#CC1(C#N)COC23CCCCC2C1(C#N)C(=N)O3 (stereo not drawn),inactive
9,O=C(NC(CO)Cc1ccc([N+](=O)[O-])cc1)C(Cl)Cl (stereo not drawn),inactive
10,Cc1nc(C(=O)Nc2ccc(Cl)cc2)nn1-c1ccc([N+](=O)[O-])cc1,inactive
11,Cc1ccc(NC(=O)C2CC(=O)NC(N3CCCCC3)=N2)cc1Cl (stereo not drawn),inactive
12,CCOC(=O)C1(S(=O)(=O)c2ccccc2)CCN(Cc2ccc(Cl)cc2)CC1,inactive
13,CCN(CC)C(=O)CP(=O)(c1ccccc1)c1ccccc1,inactive
14,CCn1c2ccccc2c2cc(NC(=O)C(C)Oc3ccccc3)ccc21 (stereo not drawn),inactive
15,O=C(CCNS(=O)(=O)c1cccc2nsnc12)NCc1cccs1,inactive
16,O=C(OCC1COc2ccccc2O1)c1ccccc1F (stereo not drawn),inactive
17,CCC1C2CN(C(C)=O)CC=C2C(C#N)=C(N)C1(C#N)C#N (stereo not drawn),inactive
18,O=C(CCCN1C(=O)CCC1=O)Nc1ccc2c(c1)OCCO2,inactive
19,CCCNC(=O)CSc1nnc(C)s1,inactive
20,CC(=O)Nc1cccc(OC(=O)c2ccoc2C)c1,inactive
21,CO/N=C(/C(=O)N[C@@H]1C(=O)N2C(C(=O)O)=CCS[C@H]12)c1cnc(N)s1,inactive
22,COc1ccc(-c2ccccc2)cc1NCc1ccccc1C,inactive
23,CCOC(=O)Cc1ccc2sc(-c3ccccc3)nc2c1,inactive
24,COC(=O)Cc1c(C)nc2nc(NCc3ccc(Cl)cc3)[nH]n2c1=O,inactive
25,CC(C)NC(=O)CSc1nc(N)c(NC(=O)c2ccccc2F)c(=O)[nH]1,inactive

row,SMILES,outcome
1,CN1c2ccccc2C(O)=C(C(=O)Nc2ccccc2)S1(=O)=O,inactive
2,O=C(O)CCCCCN1C(=O)c2ccc(C(=O)O)cc2C1=O,inactive
3,CC(=O)N1N=C(c2ccco2)CC1c1ccc(Br)cc1 (stereo not drawn),inactive
4,CCOC(=O)CN(C)Cc1c[nH]c2ccccc12,inactive
5,O=C(c1ccccc1S(=O)(=O)NCc1ccccc1)N1CCCC1,inactive
6,CN(C)CCOC(=O)Cc1ccc(Cl)cc1,inactive
7,O=C(c1cccnc1Nc1ccc2c(c1)CCC2)N1CCOCC1,inactive
8,O=C(NCc1ccco1)c1ccc(Br)s1,inactive
9,Cn1c(=O)n(CC(=O)Nc2ccccc2)c2ccccc21,inactive
10,O=C(/C=C/c1ccccc1)N/C(=C/c1ccccc1)C(=O)N1CCOCC1,inactive
11,CN(C)c1ccnc(-n2cccc2/C=N/OCc2ccccc2)c1C#N,inactive
12,COC(=O)c1sc2nc(CSc3nc4ccc(C)cc4[nH]3)[nH]c(=O)c2c1C,inactive
13,CCc1cccc2c(C#N)cn(CC(=O)NCCOC)c12,inactive
14,CN1CCN(c2c(F)cc3c(=O)c(C(=O)O)cn4c3c2SCC4)CC1,inactive
15,S=c1nc(-c2ccccc2)oc2c1CCCC2,inactive
16,CCC(CC)C(=O)NCCc1ccc(OC)cc1,inactive
17,COc1ccc(-c2ccc(C#N)c(SCC(=O)NCCc3ccccc3)n2)cc1OC,inactive
18,N#CC1=C(S)N(c2ccccc2)C(c2ccc(-c3ccccc3Cl)o2)NC1=O (stereo not drawn),inactive
19,CCOC(=O)c1ccc2c(c1)C(=O)N(C1CCCCC1)C2=O,inactive
20,O=c1c2ccccc2nnn1Cc1ccccn1,inactive
21,CCOC(=O)N1CCN(C(=O)c2cn(CC(C)C)c(=O)c3c2c2ccccc2n3C)CC1,inactive
22,N#CCOC(=O)c1sccc1-n1cccc1,inactive
23,Cc1cc(C)c(C#N)c(SCc2cn3ccccc3n2)n1,inactive
